Test results from PubChem BioAssay AID1159580 (chemical genetic matrix, 2015).
Where “and” joins values, the source holds several entries; their conditions need not be identical. Identical values can stand only once. The whole screen tested about 5,500 compounds, of which about 2,000 (36%) were called active. Another 18% or so got no clear call; they are omitted. No stated cut-off is given here; in the data, active means normalized growth mostly below about 0.91 (no sharp cut-off); inconclusive means no clear call, values can overlap the other calls; inactive means mostly above about 0.92. The list shows a part of the results.

Assay: chemical genetic growth profiling, strain panel (AID 1159580);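 further: tested at 20 µM; growth read once vehicle control cultures reached saturation at 30 °C; 1 = growth at the plate median or of vehicle wells; lower values mean less growth of the strain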
Conditions: S. cerevisiae deletion strains, growth OD

Measured: normalized growth

COP(N)(=O)SC (configuration not stated)
inactive: locus YAL013W, strain DEP1, active compounds read low 1 | locus YAL021C, strain ccr4, active compounds read low 0.981 | locus YAL026C, strain drs2, active compounds read low 1.01 | locus YAL030W, strain snc1, active compounds read low 1 | locus YBL061C, strain skt5, active compounds read low 1.01 | locus YBR009C, strain hhf1, active compounds read low 1.02 | locus YBR021W, strain FUR4, active compounds read low 1.01 | locus YBR023C, strain chs3, active compounds read low 1.01 | locus YBR171W, strain sec66, active compounds read low 1 | locus YBR229C, strain ROT2, active compounds read low 0.978 | locus YBR231C, strain swc5, active compounds read low 1.01 | locus YBR279W, strain paf1, active compounds read low 1.01 | locus YCL011C, strain gbp2, active compounds read low 1 | locus YCL016C, strain dcc1, active compounds read low 1 | locus YCL029C, strain bik1, active compounds read low 1.01 | locus YCL061C, strain MRC1, active compounds read low 0.997 | locus YCL069W, strain vba3, active compounds read low 1 | locus YCR088W, strain abp1, active compounds read low 1 | locus YDL005C, strain med2, active compounds read low 1 | locus YDL035C, strain GPR1, active compounds read low 1.01 | locus YDL040C, strain nat1, active compounds read low 1.01 | locus YDL074C, strain BRE1, active compounds read low 0.993 | locus YDL101C, strain DUN1, active compounds read low 0.978 | locus YDL134C, strain PPH21, active compounds read low 1.01 | locus YDL185W, strain tfp1, active compounds read low 1.01 | locus YDL192W, strain arf1, active compounds read low 1.01 | locus YDR001C, strain nth1, active compounds read low 0.994 | locus YDR069C, strain doa4, active compounds read low 1.01 | locus YDR101C, strain arx1, active compounds read low 1 | locus YDR137W, strain rgp1, active compounds read low 1.01 | locus YDR150W, strain NUM1, active compounds read low 0.987 | locus YDR159W, strain sac3, active compounds read low 1.02 | locus YDR162C, strain NBP2, active compounds read low 0.993 | locus YDR195W, strain ref2 0.999 | locus YDR297W, strain sur2, active compounds read low 1 | locus YDR318W, strain mcm21, active compounds read low 1.01 | locus YDR334W, strain swr1, active compounds read low 1 | locus YDR335W, strain msn5, active compounds read low 0.998 | locus YDR388W, active compounds read low 1.01 | locus YDR392W, strain spt3, active compounds read low 1.01 | locus YDR502C, strain sam2, active compounds read low 1.01 | locus YEL003W, strain gim4, active compounds read low 1 | locus YEL037C, strain rad23, active compounds read low 0.998 | locus YEL061C, strain CIN8 (second series), active compounds read low 1.01 | locus YEL061C, strain CIN8, active compounds read low 1 | locus YER015W, strain faa2, active compounds read low 1.01 | locus YER016W, strain bim1, active compounds read low 1.01 | locus YER110C, active compounds read low 1.01 | locus YER111C, strain swi4, active compounds read low 1.01 | locus YER155C, strain BEM2 (second series), active compounds read low 1.02 | locus YER155C, strain BEM2, active compounds read low 0.98 | locus YER167W, strain BCK2, active compounds read low 1 | locus YFR010W, strain ubp6, active compounds read low 0.994 | locus YGL078C, strain dbp3, active compounds read low 1.01 | locus YGL086W, strain mad1, active compounds read low 1.01 | locus YGL167C, strain pmr1, active compounds read low 1.01 | locus YGL173C, strain kem1, active compounds read low 1.02 | locus YGL227W, strain vid30, active compounds read low 1.01 | locus YGL240W, strain doc1, active compounds read low 1.02 | locus YGL248W, strain PDE1, active compounds read low 1.01 | locus YGL253W, strain hxk2, active compounds read low 0.997 | locus YGR078C, strain PAC10, active compounds read low 0.997 | locus YGR135W, strain pre9, active compounds read low 0.999 | locus YGR229C, strain SMI1, active compounds read low 1 | locus YGR252W, strain gcn5, active compounds read low 1.02 | locus YHR013C, strain ard1, active compounds read low 0.994 | locus YHR027C, strain rpn1, active compounds read low 1 | locus YHR030C, strain SLT2, active compounds read low 0.986 and 1.05 | locus YHR079C, strain IRE1 (second series), active compounds read low 1.02 | locus YHR079C, strain IRE1, active compounds read low 1.07 | locus YHR094C, strain hxt1, active compounds read low 1.01 | locus YHR129C, strain ARP1, active compounds read low 0.998 | locus YHR142W, strain chs7, active compounds read low 0.982 | locus YHR200W, strain rpn10, active compounds read low 1.01 | locus YIL066C, strain RNR3, active compounds read low 1.03 | locus YIL073C, strain SPO22, active compounds read low 1.06 | locus YIL125W, strain kgd1, active compounds read low 1 | locus YIR030C, strain dcg1, active compounds read low 1.01 | locus YJL092W, strain hpr5, active compounds read low 0.998 | locus YJL095W, strain BCK1 (second series), active compounds read low 1.01 | locus YJL095W, strain BCK1, active compounds read low 0.99 and 1.03 | locus YJL115W, strain asf1, active compounds read low 1 | locus YJL129C, strain trk1, active compounds read low 0.993 | locus YJL134W, strain LCB3, active compounds read low 1 | locus YJL154C, strain vps35, active compounds read low 0.998 | locus YJL164C, strain tpk1, active compounds read low 1 | locus YJL166W, strain qcr8, active compounds read low 1.01 | locus YJL168C, strain set2, active compounds read low 1.01 | locus YJL187C, strain SWE1 (second series), active compounds read low 1.01 | locus YJL187C, strain SWE1, active compounds read low 1.01 | locus YJR043C, strain POL32, active compounds read low 1.02 | locus YJR066W, strain TOR1, active compounds read low 0.985
